Experimental data as given in PubChem BioAssay (EPA / NIEHS).
Values joined by “and” are separate entries in the source; they are usually repeats but may differ in a detail not shown here. Equal entries are not always repeated. A structure can be active in one record and inactive in another. Active and inactive are the calls of the source. Rule for the calls: active = hit-call score of the fitted dose curve at least 0.9, where 1 is the maximum; inactive = score below 0.9.

assay: CCTE_Simmons_MITO_basal_resp_rate: CCTE's HepG2 Seahorse XF Respirometric Screening Assay at Basal Respiratory State, Simmons Lab (AID 2284001); settings: actives raise or lower the signal
Description: CCTE_Simmons_MITO is cell-based, respirometric assay using HepG2 cells and a Seahorse XF Analyzer to measure oxygen consumption rates over four temporal phases spanning a total of 72 minutes: pre-injection (pre-treatment), basal (following test compound injection), maximal (following FCCP uncoupler injection), and inhibited (following rotenone/antimycin A injection)CCTE_Simmons_MITO_basal_resp_rate is one of 4 assay components calculated from the CCTE_Simmons_MITO assay. It is designed to make measurements of basal respiration using a form of respirometric reporter, as detected with […] signals by Seahorse XF96 technology. Data from the assay component CCTE_Simmons_MITO_basal_resp_rate was analyzed at the endpoint, CCTE_Simmons_MITO_basal_resp_rate_OCR, with bidirectional fitting relative to DMSO as the negative control and baseline of activity. Using a type of respirometric reporter, measures of basal respiration for gain or loss-of-signal activity can be used to understand cellular oxygen consumption as it relates to cellular respiration. To generalize the intended target to other relatable targets, this assay endpoint is annotated to the mitochondria intended target family, where the subfamily is respiration.
Test chemicals were administered as a titrated series of 7 concentrations from 125 nM up to 100 uM [final] prior to kinetic endpoint detection at 6 minute intervals [3 min mix followed by 3 minutes measure] for 72 minutes. Three biological replicates of technical singles were run for every chemical concentration tested. Dimethylsulfoxide [DMSO] was used as the vehicle control. The electron transport chain inhibitor fenpyroximate was used as the positive control for decreased basal respiration and was administered as a titrated series of 6 concentrations from 250 nM up to 2.75 uM [final] with technical triplicates for the top concentration only. The uncoupler 2,4-dintirophenol was used as the positive control for increased basal respiration and was administered as a titrated series of 6 concentrations from 938 nM up to 40 uM [final] with technical triplicates for the top concentration only. A Seahorse XF Analzyer is required to measure the response.

Row | Structure (SMILES) | AC50 | outcome
1 | N#Cc1cc(Br)c(O)c(Br)c1 | 9.69 µM (active) | 
2 | CCCC1COC(Cn2cncn2)(c2ccc(Cl)cc2Cl)O1 (stereo not drawn) | 18.4 µM (active) | 
3 | CCCN(CCC)c1c([N+](=O)[O-])cc(S(N)(=O)=O)cc1[N+](=O)[O-] | 30.7 µM (active) | inactive
4 | CC1COC(Cn2cncn2)(c2ccc(Oc3ccc(Cl)cc3)cc2Cl)O1 (stereo not drawn) | 6.1 µM (active) | 
5 | CCc1nn(C)c(C(=O)NCc2ccc(C(C)(C)C)cc2)c1Cl | 0.928 µM (active) | 
6 | O=C(O)COc1nc(Cl)c(Cl)cc1Cl |  | inactive
7 | N#Cc1nn(-c2c(Cl)cc(C(F)(F)F)cc2Cl)c(N)c1S(=O)C(F)(F)F (stereo not drawn) |  | inactive
8 | COP(=S)(OC)Oc1nc(Cl)c(Cl)cc1Cl |  | inactive
9 | CO/C=C(/C(=O)OC)c1ccccc1Oc1cc(Oc2ccccc2C#N)ncn1 | 9.66 µM (active) and 9.17 µM (active) | 
10 | Cc1ccc(-c2c(Cl)nc(C#N)n2S(=O)(=O)N(C)C)cc1 | 0.982 µM (active) | 
11 | OC(c1ccc(Cl)cc1)(c1cncnc1)c1ccccc1Cl (stereo not drawn) |  | inactive
12 | N#CC(CCc1ccc(Cl)cc1)(Cn1cncn1)c1ccccc1 (stereo not drawn) |  | inactive
13 | CC(C)(C)c1ccc(CSc2cnn(C(C)(C)C)c(=O)c2Cl)cc1 | 0.96 µM (active) | 
14 | C=CCC1=C(C)C(OC(=O)C2C(C=C(C)C)C2(C)C)CC1=O (stereo not drawn) | 34.7 µM (active) and 46.9 µM (active) | 
15 | O=C(Nc1ccccc1)Nc1ccnc(Cl)c1 | 72.3 µM (active) | 
16 | CCCCNC(=O)OCC#CI | 14.3 µM (active) | 
17 | CON(C)C(=O)Nc1ccc(Cl)c(Cl)c1 | 26.8 µM (active) | 
18 | COc1nc(NC(C)C)nc(NC(C)C)n1 | 32.6 µM (active) | 
19 | COC(=O)N(OC)c1ccccc1COc1ccn(-c2ccc(Cl)cc2)n1 | 2.05 µM (active) | 
20 | C#CCOS(=O)OC1CCCCC1Oc1ccc(C(C)(C)C)cc1 (stereo not drawn) | 15.5 µM (active) | 
21 | CC(C)Oc1cc(-n2nc(C(C)(C)C)oc2=O)c(Cl)cc1Cl |  | inactive
22 | Oc1ccccc1-c1ccccc1 |  | inactive
